From PubChem BioAssay (NCI) come the findings set out here.

A short description of test [1]: NCI Yeast Anticancer Drug Screen. Data for the rad50 strain (AID 155).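 Also: 0% = growth of vehicle-only cultures of the same strain.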 As to conditions: S. cerevisiae rad50 strain growth inhibition; at 50.0 µM; hits give high values. The method in brief: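 Yeast carrying a defined DNA repair defect were exposed to test compounds, and growth was compared with vehicle-treated controls to give percent inhibition.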
Test [2] is described as follows: NCI Yeast Anticancer Drug Screen. Data for the mec2-1 strain (AID 157). As to conditions: S. cerevisiae mec2-1 strain, at 50.0 µM, hits give high values. The method in brief: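 Yeast mec2-1 mutant treated with compound. Readout: growth inhibition vs vehicle controls.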
A short description of test [3]: NCI Yeast Anticancer Drug Screen. Data for the sgs1 mgt1 strain (AID 161).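 Also: 0% = growth of cultures given vehicle only.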 As to conditions: S. cerevisiae sgs1 mgt1 strain, at 50.0 µM, hits give high values. A digest of the protocol:
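Genetically altered yeast, compound exposure, growth inhibition relative to vehicle.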

Test [4] in a line: NCI Yeast Anticancer Drug Screen. Data for the cln2 rad14 strain (AID 165).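 Also: 0% = growth equal to vehicle treated cultures.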 As to conditions: S. cerevisiae cln2 rad14 strain, at 50.0 µM, hits give high values. The method in brief: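 cln2 rad14 yeast strain; compound exposure; growth inhibition read vs vehicle controls.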
A short description of test [5]: NCI Yeast Anticancer Drug Screen. Data for the bub3 strain (AID 167). As to conditions: S. cerevisiae bub3 mutant strain, at 50.0 µM, hits give high values. The method in brief: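 Compounds were applied to a genetically altered yeast strain carrying a cell-cycle control defect. Growth inhibition was scored against vehicle-treated controls.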
A short description of test [6]: NCI Yeast Anticancer Drug Screen. Data for the mlh1 rad18 strain (AID 175). As to conditions: S. cerevisiae mlh1 rad18 strain growth inhibition; at 50.0 µM; hits give high values. The method in brief: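 Yeast w/ defined DNA-repair lesions; compound exposure; growth vs vehicle controls → % inhibition.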

The structures appear in SMILES notation. The panel holds about 79,000 compounds, 15% with a hit somewhere; the sample as a whole holds those more often. Values without a mark were called inactive. Calls of active or inactive are those of the source. Rule as the data show it: active = growth inhibition above about 70%; inactive = the rest.

Take `Cc1ccc(S(=O)(=O)N/N=C2\CC[C@H]3[C@@H]4CC=C5C[C@@H](O)CC[C@]5(C)[C@H]4CC[C@]23C)cc1`: the growth inhibition is 95.3% (active) in test [1]; 95.3% (active) in test [2]; 76.3% (active) in test [3]; 97% (active) in test [4]; 90.6% (active) in test [5]; 96% (active) in test [6].

Turning to `CCN(CC)c1ccc2cc(C(=O)NC(=O)Oc3ccccc3)c(=O)oc2c1`, the growth inhibition in test [1] was 25.1%; in test [2] it was -5.5%; in test [3] it was -6.05%; in test [4], 25.1%; in test [5], -3.2%; in test [6], 9.35%.

In the case of `CC12CC3C(CC1SCC(=O)O2)C3(C)C` (stereo not given), the growth inhibition in test [1] was -27.2%; in test [2] it was -1.1%; in test [3], -44.8%; in test [4], 1.4%; in test [5], -25.1%; in test [6] it was -26.2%.

For `C[N+]1(C)CCC[N+](C)(C)CC1`, the growth inhibition in test [1] was -15.9%; in test [2], -7.75%; in test [3], 3.9%; in test [4] it was 16.2%; in test [5], 20.9%; in test [6], 6.4%.

With `Cn1c(SCc2ccc(F)cc2)nnc1C12CC3CC(CC(C3)C1)C2`, the growth inhibition in test [1] was -32.2%; in test [2], -12.2%; in test [3] it was -22.6%; in test [4], -1.95%; in test [5], -17.4%; in test [6] it was -48.1%.

Turning to `CC1CCc2c(ccc3ccccc23)C1` (stereo not given), the growth inhibition is -0.25% in test [1]; -16.4% in test [2]; -3.55% in test [3]; -4.55% in test [4]; -16.8% in test [5]; -2.05% in test [6].

In the case of `COc1ccc(C(CC(=O)O)c2ccc(OC)c(OC)c2)c(OC)c1` (stereo not given), the growth inhibition is 3.4% in test [1]; -1.25% in test [2]; -6.65% in test [3]; -59.9% in test [4]; -1.6% in test [5]; 5.15% in test [6].

`CCCN=C(C(C)=O)N(C)C`: the growth inhibition in test [1] is -1.7%; in test [2] it was 1.3%; in test [3], -14.9%; in test [4], 6.55%; in test [5], 24.2%; in test [6], 2.85%.

For the compound `COc1ccc(NC(=O)CN)cc1`, the growth inhibition in test [1] was 1.3%; in test [2], -9.9%; in test [3], 0.2%; in test [4], -2.55%; in test [5] it was 7.6%; in test [6], 0.7%.

`Cc1ccc(C)c(CNC(=O)Nc2ccccc2Cl)c1`: the growth inhibition in test [1] is 12.4%; in test [2], -14.3%; in test [3] it was -22.8%; in test [4] it was 6.75%; in test [5], 5.35%; in test [6] it was -18.2%.

Take `Cc1cc(C(C)(C)C)ccc1S(=O)(=O)/C=C/c1ccccc1`: the growth inhibition in test [1] is -18.6%; in test [2] it was -23.1%; in test [3], -6.1%; in test [4], 0.45%; in test [5], -1.7%; in test [6] it was -26.1%.

For the compound `O=CC(O)C(O)C(O)C(O)COC1OC(CO)C(O)C(O)C1O` (stereo not given), the growth inhibition in test [1] was 22.6%; in test [2], -11.7%; in test [3], 21.2%; in test [4], 8%; in test [5] it was 23%; in test [6] it was 11.1%.

On to `O=[N+]([O-])c1cccc(N=C2c3ccccc3CN2c2cccc([N+](=O)[O-])c2)c1`, for which the growth inhibition is -23.4% in test [1]; 5.8% in test [2]; -5.3% in test [3]; 26.7% in test [4]; 11.5% in test [5]; -0.4% in test [6].

Take `CCOC(=O)CNC(=O)C(CSSCC(NC(=O)OCc1ccccc1)C(=O)OC)NC(=O)C(NC(=O)OCc1ccccc1)C(C)C` (stereo not given): the growth inhibition is 7.65% in test [1]; 21.3% in test [2]; 14.5% in test [3]; -1.65% in test [4]; -11.7% in test [5]; 56.6% in test [6].

As for `C=C1C(=O)O[C@H]2[C@H]1CC(=O)/C(C)=C\CC[C@@]1(C)O[C@@H]21`, the growth inhibition in test [1] is 29.2%; in test [2] it was 59.4%; in test [3] it was 63.4%; in test [4], 35.5%; in test [5], 64.8%; in test [6], 43.1%.

Take `O=C(CSc1nnc(-c2ccc(N=Cc3ccc(Cl)cc3)cc2)o1)Nc1ccc([N+](=O)[O-])cc1`: the growth inhibition in test [1] is 14.7%; in test [2], -7.65%; in test [3] it was 14.7%; in test [4] it was -53.8%; in test [5], -11.3%; in test [6], 14.9%.

As for `COc1cc(-c2cc(=O)c3cc4c(cc3[nH]2)OCO4)cc(OC)c1O`, the growth inhibition in test [1] is -19.9%; in test [2] it was -14.1%; in test [3], -4.5%; in test [4], 13.4%; in test [5], -12.3%; in test [6], -9.85%.

Consider `COc1ccc(O)c(/C=N\N=C\c2cc(OC)ccc2O)c1`, for which the growth inhibition in test [1] was -1.25%; in test [2] it was -1.15%; in test [3], -2.3%; in test [4] it was -22.5%; in test [5], 22.9%; in test [6], -2.8%.

With `CC(C)c1ccc(OC(=O)N(c2ccccc2)c2ccccc2)cc1`, the growth inhibition was 12.4% in test [1]; 15% in test [2]; -5.35% in test [3]; 3.5% in test [4]; -1.6% in test [5]; -2.8% in test [6].

For the compound `CCCCCOc1ccc(C(=O)OC)cc1`, the growth inhibition in test [1] was -25.9%; in test [2], -5.15%; in test [3], 6.2%; in test [4], -22.8%; in test [5], -0.1%; in test [6] it was -20%.
